The nature of test [1]: E. coli DRC41 culture turbidity changes, primary screen, E. coli filamentation inducer project, strain DRC41, OD650, 48 h (AID 1152).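 Also: E. coli MC1000 strain DRC41 lacking acrAB efflux pump and sulA.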 The conditions noted are these: E. coli DRC41 (acrAB sulA), higher = more signal, called active from +8 up or from −8 down.
Test [2] is described as follows: small-molecule binders of probe aLefty1, primary screen, biochemical, small-molecule microarray, 635/667 nm fluorescence (AID 1153).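 Also: score merges spot fluorescence with signal-to-noise ratio from the scanned slide images.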 The conditions noted are these: higher = more signal.
Test [3] in a line: PSAC antagonists in infected red cells, primary screen, cell-based, P. falciparum Indochina, OD700, 1 h (AID 1154). Particulars: P. falciparum Indochina infected RBC osmotic lysis, higher = more signal, called active from +8 up or from −8 down.
Test [4] can be described thus: PSAC antagonists in infected red cells, primary screen, cell-based, P. falciparum Indochina, OD700, 2 h (AID 1155).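 Also: lysis reports solute entry through the parasite surface anion channel PSAC; channel blockers reduce lysis of infected cells.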 Particulars: P. falciparum Indochina infected erythrocytes, osmotic lysis OD700; higher = more signal, called active from +8 up or from −8 down.
The nature of test [5]: osmotic lysis modulators in infected erythrocytes, primary screen, PSAC antagonist project, cell-based, P. falciparum Indochina, OD700, 3 h (AID 1156). Particulars: higher = more signal, called active from +8 up or from −8 down.
Test [6] in a line: PSAC antagonists in infected red cells, primary screen, cell-based, P. falciparum Indochina, OD700, 18 h (AID 1157). Particulars: P. falciparum Indochina infected erythrocytes, osmotic lysis OD700, 18 h; higher = more signal, called active from +8 up or from −8 down.
A short description of test [7]: modulators of S6 phosphorylation in cells, primary screen, cell-based, A549, cytoblot, luminescence, serum-stimulated (AID 1158).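 Also: serum-stimulated A549 lung adenocarcinoma cells; signal is phosphorylated S6 detected by cytoblot immunostaining with HRP secondary.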 The conditions noted are these: A549 phospho-S6 cytoblot, 5 h, higher = more signal.
Test [8] has as its target NADPH oxidase 2 (Homo sapiens) (UniProt P04839). The test is described as follows: NOX2-dependent H2O2 signal modulators, primary screen, NOX inhibitor project, cell-based, HEK293-NOX2, PMA-stimulated, Amplex Red fluorescence (AID 1159). Also: test concentration not given here. The conditions noted are these: 45 min, higher = more signal, called active from +8 up or from −8 down.
In test [9] the target is NADPH oxidase 4 (Homo sapiens) (UniProt Q9NPH5). In words: NOX4-dependent H2O2 signal modulators, primary screen, NOX inhibitor project, cell-based, HEK293-NOX4, tetracycline-induced, Amplex Red fluorescence (AID 1160). Particulars: 45 min, higher = more signal, called active from +8 up or from −8 down.
NADPH oxidase 4 (Homo sapiens), sequence (Q9NPH5 whole entry, looked up): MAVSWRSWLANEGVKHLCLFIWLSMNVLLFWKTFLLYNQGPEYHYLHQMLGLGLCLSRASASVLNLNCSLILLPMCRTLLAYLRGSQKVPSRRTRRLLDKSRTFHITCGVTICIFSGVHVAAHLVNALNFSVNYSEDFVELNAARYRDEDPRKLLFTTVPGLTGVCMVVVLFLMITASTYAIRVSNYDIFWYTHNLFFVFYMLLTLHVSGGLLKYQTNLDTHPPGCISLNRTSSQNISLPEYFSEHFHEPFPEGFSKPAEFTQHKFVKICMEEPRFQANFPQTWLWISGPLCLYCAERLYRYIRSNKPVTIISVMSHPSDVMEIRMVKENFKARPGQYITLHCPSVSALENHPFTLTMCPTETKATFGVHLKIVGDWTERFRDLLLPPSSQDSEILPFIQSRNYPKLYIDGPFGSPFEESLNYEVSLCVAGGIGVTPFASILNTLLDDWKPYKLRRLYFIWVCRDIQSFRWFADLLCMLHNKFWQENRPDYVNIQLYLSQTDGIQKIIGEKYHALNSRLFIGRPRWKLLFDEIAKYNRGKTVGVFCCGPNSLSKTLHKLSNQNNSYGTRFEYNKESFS
Test [10] has as its target NADPH oxidase 5 (Homo sapiens) (UniProt Q96PH1). In words: NOX5-dependent H2O2 signal modulators, primary screen, NOX inhibitor project, cell-based, HEK293-NOX5, Amplex Red fluorescence (AID 1161). Particulars: HEK293-NOX5, ionomycin, 45 min, higher = more signal.
Test [11] in a line: A549 cell viability effects, profiling panel, calcein-AM fluorescence, 48 h, basal (AID 1162). Also: test concentration not given here. The conditions noted are these: higher = more signal.
Test [12] is described as follows: adipocyte viability effects, profiling panel, cell-based, 3T3-L1 adipocytes, calcein-AM fluorescence, 48 h, basal (AID 1163). Also: test concentration not given here. Particulars: 3T3-L1 adipocytes viability, higher = more signal.
The nature of test [13]: HepG2 cell viability effects, profiling panel, calcein-AM fluorescence, 48 h, basal (AID 1164). Also: test concentration not given here. Particulars: higher = more signal.
Test [14] can be described thus: MM1S cell viability effects, profiling panel, calcein-AM fluorescence, 48 h, basal (AID 1165).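 Also: viability of MM1S multiple myeloma cells under basal unstimulated conditions; test concentration not given here.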 Particulars: higher = more signal.
Test [15] in a line: basal RPMI8226 viability, no added stimulus, profiling panel, cell-based, calcein-AM fluorescence, 48 h, PK04 Diversity Set (AID 1166).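 Also: cells grown under basal conditions without added stimulus; test concentration not given here.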 The conditions noted are these: RPMI8226 myeloma viability, higher = more signal.
The nature of test [16]: basal HepG2 mitochondrial membrane potential changes, profiling panel, cell-based, JC-1 fluorescence, 24 h, 100 nL compound (AID 1167). Also: test concentration not given here. Particulars: higher = more signal.
Test [17] can be described thus: basal 3T3-L1 adipocyte mitochondrial potential changes, profiling panel, cell-based, JC-1 fluorescence, 3T3-L1 adipocytes, 24 h, 100 nL compound (AID 1168). Also: test concentration not given here. Particulars: JC-1 mitochondrial fluorescence, higher = more signal, called active from +8 up or from −8 down.
The nature of test [18]: basal RPMI8226 mitochondrial membrane potential changes, profiling panel, cell-based, JC-1 fluorescence, 24 h, 100 nL compound (AID 1169). Also: test concentration not given here. Particulars: RPMI8226 myeloma, JC-1 mitochondrial potential fluorescence, higher = more signal.
Test [19] is described as follows: basal MM1S mitochondrial membrane potential changes, profiling panel, cell-based, JC-1 fluorescence, 24 h, 100 nL compound (AID 1170). Also: test concentration not given here. Particulars: higher = more signal.
Test [20] can be described thus: A549 lung cancer cell viability effects, profiling panel, resazurin fluorescence, 24 h, PK04 Diversity Set (AID 1171). Also: test concentration not given here. Particulars: higher = more signal, called active from +8 up or from −8 down. (Alamar Blue is a resazurin reagent that responds to reducing activity.)

Active and inactive are the calls of the source.

NADPH oxidase 5 (Homo sapiens), sequence (Q96PH1 whole entry, looked up): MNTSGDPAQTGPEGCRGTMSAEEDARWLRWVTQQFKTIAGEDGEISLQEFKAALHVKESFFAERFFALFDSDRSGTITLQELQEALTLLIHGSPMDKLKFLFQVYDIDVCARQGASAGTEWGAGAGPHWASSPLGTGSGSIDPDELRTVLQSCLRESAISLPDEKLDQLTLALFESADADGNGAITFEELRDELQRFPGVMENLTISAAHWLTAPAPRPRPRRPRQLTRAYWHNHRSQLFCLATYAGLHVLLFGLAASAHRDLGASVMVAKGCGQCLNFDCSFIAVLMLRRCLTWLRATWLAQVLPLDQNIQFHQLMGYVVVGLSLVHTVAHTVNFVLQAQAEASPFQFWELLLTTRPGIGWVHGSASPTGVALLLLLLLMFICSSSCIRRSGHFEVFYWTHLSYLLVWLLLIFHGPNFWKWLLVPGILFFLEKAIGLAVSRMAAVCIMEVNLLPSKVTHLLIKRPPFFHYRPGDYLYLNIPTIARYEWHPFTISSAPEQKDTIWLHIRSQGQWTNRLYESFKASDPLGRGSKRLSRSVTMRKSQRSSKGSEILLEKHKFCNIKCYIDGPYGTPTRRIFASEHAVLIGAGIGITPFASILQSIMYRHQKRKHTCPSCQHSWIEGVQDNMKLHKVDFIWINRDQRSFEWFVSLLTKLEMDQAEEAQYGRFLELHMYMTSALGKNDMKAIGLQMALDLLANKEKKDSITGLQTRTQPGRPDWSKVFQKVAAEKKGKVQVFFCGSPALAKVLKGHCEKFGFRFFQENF
NADPH oxidase 2 (Homo sapiens), sequence (P04839 whole entry, looked up): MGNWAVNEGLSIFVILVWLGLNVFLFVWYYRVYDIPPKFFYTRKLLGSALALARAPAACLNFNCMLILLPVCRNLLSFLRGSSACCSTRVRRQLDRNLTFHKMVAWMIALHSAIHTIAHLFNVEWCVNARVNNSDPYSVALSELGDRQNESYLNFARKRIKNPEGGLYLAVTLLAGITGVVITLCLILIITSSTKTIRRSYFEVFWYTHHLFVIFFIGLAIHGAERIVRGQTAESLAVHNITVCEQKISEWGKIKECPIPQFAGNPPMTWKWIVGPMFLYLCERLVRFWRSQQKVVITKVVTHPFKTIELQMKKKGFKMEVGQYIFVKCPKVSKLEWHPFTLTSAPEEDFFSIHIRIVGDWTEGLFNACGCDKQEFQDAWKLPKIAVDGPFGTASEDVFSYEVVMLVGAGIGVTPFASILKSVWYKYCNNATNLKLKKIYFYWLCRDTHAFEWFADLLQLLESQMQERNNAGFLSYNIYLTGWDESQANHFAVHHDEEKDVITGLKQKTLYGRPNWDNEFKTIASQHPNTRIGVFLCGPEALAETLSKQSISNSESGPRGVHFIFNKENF

Regarding `[N-]=[N+]=Nc1ccccc1[C@@H]1OC(c2ccc(OCCCO)cc2)=N[C@]1(CCS(=O)(=O)c1ccccc1)C(=O)N1CCOCC1`, the z-score in [1] was 0.325 (inactive); in [3], 30.4 (active); in [4], 25.4 (active); in test [5], 0.736 (inactive); in test [6] it was 6.38 (inactive); in test [7] it was -0.444. Moreover, the z-score in test [8] was -1.54 (inactive); in [9] it was 1.47 (inactive); in test [10], 1.47; in test [11], 1.53; in test [12] it was 0.293; in test [13], 1.33. Also, the z-score in test [14] was 0.0503; in test [15], -0.908; in [16], 0.431; in [17] it was 0.406 (inactive); in [18], -0.746; in test [19], -0.799. Further, in [20], the z-score is -0.549 (inactive). This compound also yielded a composite z-score in test [2] of 0.701.

With `CO[C@H]1O[C@H](CO)[C@@H](OC(=O)Nc2ccc(Oc3ccccc3)cc2)[C@H](OC(=O)Nc2ccccc2)[C@H]1OC(=O)Nc1ccccc1`, the z-score is 0.415 (inactive) in test [1]; 3.14 (inactive) in test [3]; 1.09 (inactive) in test [4]; 1.4 (inactive) in test [5]; 0.766 (inactive) in [6]; 0.696 in test [7]. Further, the z-score in test [8] is -0.909 (inactive); in test [9], -3.18 (inactive); in test [10], -0.854; in test [11], -1.63; in [12], 0.547; in test [13] it was -3.37. The z-score in [14] is -2.24; in test [15], -3.61; in test [16], -0.684; in test [17], 1.2 (inactive); in [18], -1.31; in test [19] it was -0.427. In test [20], the z-score is -3.41 (inactive). Further, the composite z-score in test [2] turned out to be 0.407.

As to `O=C1O[C@H](c2ccccc2)[C@H](c2ccccc2)N2[C@H]1[C@@H](C(=O)N1CCN(c3ncccn3)CC1)[C@]1(C(=O)Nc3ccccc31)[C@H]2c1ccc(OCCO)cc1`, the z-score in test [1] is 2.64 (inactive); in test [3] it was 7.83 (inactive); in [4], 0.395 (inactive); in test [5], 0.81 (inactive); in [6], -1.32 (inactive); in test [7], 2.11. The z-score was 0.192 (inactive) in [8]; -1.33 (inactive) in test [9]; -2.84 in test [10]; 0.404 in [11]; 1.35 in test [12]; 0.121 in [13]. The z-score in test [14] was 0.0498; in [15] it was -2.17; in test [16], -0.592; in test [17] it was 1.53 (inactive); in [18] it was -1.16; in [19], -0.537. The z-score in [20] was 1.18 (inactive). In test [2], the composite z-score was -0.0221.

With `CC(C)N1C(=O)C[C@@](C(=O)NCc2ccccc2)(c2ccc([N+](=O)[O-])cc2)[C@H]1c1ccc(CO)cc1`, the z-score is 1.05 (inactive) in test [1]; 1.58 (inactive) in test [3]; -0.273 (inactive) in [4]; 1.03 (inactive) in [5]; 0.449 (inactive) in test [6]; -0.081 in [7]. For the same compound, the z-score in test [8] is -0.85 (inactive); in test [9] it was -0.235 (inactive); in [10], -1.72; in test [11], -0.508; in [12], -0.749; in test [13] it was -0.113. Moreover, the z-score in [14] was -0.0234; in [15], -0.0746; in [16], 0.924; in [17] it was 1.08 (inactive); in [18], -0.744; in test [19], 0.301. Also, in test [20], the z-score was 0.0885 (inactive). The compound also came in with a composite z-score in test [2] of -0.409.

For the compound `CC(C)C[C@@H]1NC(=O)[C@H]2C[C@@H](C(=O)NCCCCCNC(=O)CS)[C@@H](c3cccc(OCCO)c3)N2C1=O`, the z-score in [1] is -0.586 (inactive); in [3], 2.59 (inactive); in test [4] it was 0.505 (inactive); in test [5], -0.47 (inactive); in test [6] it was 0.327 (inactive); in [7], -0.592. The z-score in test [8] is 2.16 (inactive); in [9] it was 1.21 (inactive); in test [10], 0.93; in test [11] it was 0.546; in [12] it was -0.206; in test [13], -0.158. For the same compound, the z-score was -1.11 in [14]; -0.768 in [15]; -0.0747 in [16]; -0.362 (inactive) in [17]; 0.565 in test [18]; 0.975 in [19]. Further, in test [20], the z-score is 0.276 (inactive). In addition, the composite z-score in test [2] was -0.0511.

The record behind these values is PubChem BioAssay.
